# Screens as filed in PubChem.
# Shown is part of a subset that was picked to be rich in hits.
# YB-1 expr inh = YB-1 expression inhibition. U2OS, qRT-PCR YB-1 vs CDIP delta delta Cp, 16 h; active compounds read high; zero = DMSO, each unit about twofold. delta delta Cp (YB-1 minus CDIP) (no concentration beside the values). 0.37% of 30,000 active. AID 434959;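 active = delta delta Cp rounded down to an integer at or above 3, about 3 SD of DMSO wells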;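 note: higher means less YB-1 transcript or more CDIP transcript relative to DMSO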
# PD-1 reverse act = reversal of PD-1 mediated T-cell inhibition | activation, % (test concentration not listed) | primary human CD4 T cells, PD-L1 beads, CellTiter-Glo 96 h | 29,000 tested, under 10 active | AID 2316; call rule not given here;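 note: 0% = median vehicle wells and 100% = positive control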
# NOMO-1 viab = STK33 inhibitor candidate reducing NOMO-1 cell viability. NOMO-1 AML viability, CellTiter-Glo luminescence, 72 h. inhibition, % (concentration not given with the values). 7.5% of 37,000 active. AID 2330; in the data active = inhibition above about 80%
# U2OS ROS induce = cancer cell ROS induction | 2% of 46,000 active | U2OS ROS induction, H2DCF-DA fluorescence | ROS induction (% of piperlongumine), % at 10 µM; in the data active = ROS induction above about 79%, passing the limit was not always enough;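 note: 0% = DMSO vehicle median and 100% = reference compound median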
# MITF inhib = inhibitors of MITF. TRPM1 promoter luciferase, luminescence, 24 h. inhibition, % (no concentration beside the values). 0.28% of 37,000 active. AID 2240; in the data active = inhibition above about 85%;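 note: human melanocyte line stably carrying TRPM1 promoter luciferase reporter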
# Numbers without * were called inactive; . = no result shown.
SMILES,YB-1 expr inh,PD-1 reverse act,NOMO-1 viab,U2OS ROS induce,MITF inhib
Cc1cc(C(=O)Nc2ccc(OCC(=O)O)cc2)ccc1[N+](=O)[O-],.,.,-15,.,13
COc1ccc(OC)c(C(O)CNC(=O)CN)c1 (configuration not stated),-0.42,.,9,122*,-9
COC(=O)c1cc(OC)c(OC)cc1NC(=O)C(C)Oc1ccc(Br)cc1 (configuration not stated),.,-1,28,15,65
C[C@@H]1CN([C@@H](C)CO)C(=O)Cc2cc(NC(=O)CCCCCC(=O)Nc3ccccc3N)ccc2O[C@@H]1CN(C)Cc1ccc(-c2ccccc2)cc1,-0.73,1,142*,21,56
Cc1cc(Br)c2c(c1)C(O)(CC(=O)c1ccco1)C(=O)N2C (configuration not stated),.,-5,122*,4,4
COc1ccc(OC)c(NC(=O)COc2ccc3c(C)cc(=O)oc3c2)c1,.,0,-6,3,-22
CCc1ccc(O)c(NC(=S)NC(=O)COc2ccc(C)cc2C)c1,.,.,120*,.,47
Cc1cc2ccccc2n2c(SCC(=O)NCc3ccco3)nnc12,.,0,111*,4,27
C[C@H]1CN([C@@H](C)CO)C(=O)c2cc(NC(=O)C3CC3)ccc2O[C@H]1CN(C)Cc1ccc(C(=O)Nc2ccccc2N)cc1,-0.011,0,106*,-6,-15
Cc1ccc(S(=O)(=O)N(C)C[C@@H]2Oc3ccc(NC(=O)Cc4ccccc4)cc3C(=O)N([C@H](C)CO)C[C@H]2C)cc1,-0.072,-2,-5,-3,-8
COc1ccc(Cl)cc1NC(=O)CSc1nc2nccnc2c(=O)n1CC1CCCO1 (configuration not stated),.,.,.,10,.
COC(=O)C(CC#Cc1ccc2c(c1)[C@]1(C(=O)N2)[C@H](C(N)=O)[C@H]2C(=O)O[C@H](c3ccccc3)[C@H](c3ccccc3)N2[C@@H]1c1ccccc1OCCO)C(=O)OC,-0.79,.,.,142*,.
C=CC(C)(C)c1[nH]cnc1/C=C1\NC(=O)C(C(C)C)NC1=O (configuration not stated),0.056,1,106*,2,14
CC(C(=O)O)c1ccc(C(=O)c2cccs2)cc1 (configuration not stated),6.9*,8,-13,-19,3
Cc1ccc(C(=O)c2oc3ccccc3c2NC(=O)c2cc3ccccc3oc2=O)cc1F,.,-2,112*,-5,-13
C[C@@H]1CN([C@H](C)CO)C(=O)c2cccc(NC(=O)Nc3ccc(C(F)(F)F)cc3)c2O[C@H]1CN(C)Cc1ccc2c(c1)OCO2,0.091,-8,104*,21,63
COc1cc(O)c(OC)c2c1C(=O)CC(c1ccccc1)O2 (configuration not stated),0.6,-1,-4,1,-10
Cc1ccc(NC(=S)C(C#N)C(N)=O)cc1Cl (configuration not stated),-0.7,-7,108*,18,-7
C=CCNC(=O)[C@H]1[C@@H]2C(=O)O[C@@H](c3ccccc3)[C@@H](c3ccccc3)N2[C@@H](c2ccccc2OCCO)[C@]12C(=O)N(C(=O)OCCOC)c1ccc(C#CC3(O)CCCCCC3)cc12,0.25,.,.,95*,.
COc1ccc(OC)c(NC(=O)CC2Sc3ccccc3NC2=O)c1 (configuration not stated),.,-1,3,-4,-2
Cc1cccc(N2C(=O)CC(SCc3nc4ccccc4[nH]3)C2=O)c1 (configuration not stated),.,-2,16,-4,14
C[C@@H]1CN([C@@H](C)CO)C(=O)c2cccc(NS(C)(=O)=O)c2O[C@H]1CN(C)Cc1ccc(Oc2ccccc2)cc1,0.014,-1,4,10,0
C[C@@H]1CN([C@@H](C)CO)C(=O)c2cc(NC(=O)Cc3cn(C)c4ccccc34)ccc2O[C@H]1CN(C)Cc1ccc(C(F)(F)F)cc1,-0.51,-1,91*,22,54
COc1ccc(-c2nc(C)c(CCNS(=O)(=O)c3ccc(Cl)s3)s2)cc1OC,.,.,.,14,.
COc1cccc(C2CC(C(F)(F)F)n3ncc(C(=O)NCc4cccnc4)c3N2)c1 (configuration not stated),.,0,-6,101*,0
SMILES,YB-1 expr inh,PD-1 reverse act,NOMO-1 viab,U2OS ROS induce,MITF inhib
COc1ccc(C(NC(=O)C2CC=CCC2C(=O)O)c2ccccc2)cc1 (configuration not stated),.,.,.,-5,.
COc1ccc(-c2cc(N)n(S(=O)(=O)Cc3ccccc3)n2)cc1,.,.,.,-10,.
COc1ccc(CN(C)C[C@H]2Oc3c(NC(=O)NC4CCCCC4)cccc3C(=O)N([C@@H](C)CO)C[C@H]2C)cc1,0.33,1,-5,1,-10
CC1CCC/C=C/C(=O)c2c(O)cc(O)cc2CC(=O)O1 (configuration not stated),0.2,-14,108*,91*,38
CNC[C@@H]1Oc2ccc(NS(=O)(=O)c3ccc(F)cc3)cc2CC(=O)N([C@H](C)CO)C[C@H]1C,-0.28,0,-3,-2,-3
Cc1ccc(S(=O)(=O)N(C)C[C@@H]2Oc3ccc(NC(=O)NC4CCCCC4)cc3CC(=O)N([C@H](C)CO)C[C@@H]2C)cc1,-0.042,.,124*,7,27
COC(=O)C(O)(c1ccc(NC(=S)NC(=O)c2ccc(Cl)cc2Cl)c(OC)c1)C(F)(F)F (configuration not stated),.,-6,124*,-14,44
C[C@H]1CN([C@@H](C)CO)C(=O)c2cc(NC(=O)Nc3ccc(C(F)(F)F)cc3)ccc2O[C@@H]1CN(C)Cc1ccc(-c2ccccc2)cc1,-0.11,-1,107*,4,1
COC(=O)C1=C(C)N=C2SCCC(=O)N2C1c1ccccc1 (configuration not stated),.,.,.,7,.
CC(C)(C)c1ccccc1OCC(=O)NCc1ccccc1,.,.,.,-1,.
C[C@H](CO)N1C[C@H](C)[C@@H](CN(C)Cc2ccc3c(c2)OCO3)Oc2c(NC(=O)Nc3ccc(F)cc3)cccc2C1=O,0.31,-4,72,19,-6
O=C1O[C@H](c2ccccc2)[C@H](c2ccccc2)N2[C@H]1[C@@H](C(=O)O)[C@]1(C(=O)Nc3ccc(C#CC4(O)CCCCCC4)cc31)[C@H]2c1ccc(OCCO)cc1,0.0048,.,.,16,.
C[C@H]1CN([C@@H](C)CO)C(=O)c2cccc(NS(=O)(=O)c3ccc(Cl)cc3)c2O[C@@H]1CN(C)Cc1ccc(C(=O)Nc2ccccc2N)cc1,-0.14,-3,126*,10,28
CNC(=O)C1=C[C@@H](c2ccc(OC)cc2)C[C@@H](OCCCCO)O1,-0.01,.,.,10,.
N#Cc1cc(Br)ccc1N=C1CCCN1c1cccc(Cl)c1,.,.,.,8,.
